# Experimental data taken from PubChem BioAssay AID1508600 (Functional Genomics Laboratory (NCATS/FGL), 2020).
# In all, about 53,000 sequences went through this assay and about 3,700 (7%) were called active.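 Rule for the calls: active = gene knockdowns whose robust z-score for IL-1 alpha signal is at least 2 or at most -2, so actives lie on both sides; inactive = the rest.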 This excerpt belongs to a sample that is enriched for actives.
# Assay: Components of the Cytosolic LPS Sensing Pathway: Gene Identification via Genome-wide siRNA Screen;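 note: robust z of the log signal after scaling to non-targeting control siRNA wells of the plate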
# Conditions: RAW264.7 macrophages, IL-1a HTRF, actives lie on both sides, screened at 100 nM (by protocol), cells primed 5 h with Pam3CSK4 first
# In short: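 Using IL-1a HTRF as read-out, the screen measured release from RAW264.7 cells after 48h siRNA knockdown (100 nM), 5 h Pam3CSK4 priming and 24 h cytosolic LipidA. Values were expressed relative to negative-control wells as robust z-scores.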
row,Sequence,z-score
1,GGUGUAGCUGGAAUUGGCATT against Nlrp4b,-0.0207 (inactive)
2,GGAAGAGAGGGUGAAUAUGTT against Tmem41b,-2.56 (active)
3,GCUCAUGUCUUAUUUGGAUTT against Klhl15,-0.393 (inactive)
4,GGAUUCUUCGCUCCAAUGATT against Pacs1,0.73 (inactive)
5,GGAGAUGAGGAAGCUCUUCTT against Usp4,-0.747 (inactive)
6,GGAAAUACGGCAGAACCCUTT against Kcnk9,-2.54 (active)
7,GGAUGCCUUCUAUACACUATT against Hras,-1.33 (inactive)
8,CCAAAAAGAUUUGGAUCUCTT against Nr2f6,0.142 (inactive)
9,GGAGAGAAAUUUGACACUCTT against Mgrn1,-0.0326 (inactive)
10,GGUGGCUUUAGGGAACAUUTT against Dctn3,0.369 (inactive)
11,GGCCAGUAGAUCCUUCUAATT against Fgf16,0.406 (inactive)
12,GACGCAAGCAGCAUUUUAUTT against R3hdm4,-0.207 (inactive)
13,GGCAGGAAUCUAUAUUAAUTT against Slc17a3,0.48 (inactive)
14,GGGAAACACAAUUUACCUUTT against Elf1,3.18 (active)
15,GGCUAUUUCUUUUUAUGCUTT against Ak4,0.911 (inactive)
16,GGACAGUGUAGUCAAAAAATT against Cx3cr1,0.149 (inactive)
17,GCUCUACAGUAGAACAAACTT against Efcab5,1.18 (inactive)
18,UAGUCACAAGGUUUGAAACTT against Fbxw24,-0.822 (inactive)
19,GGGCAUGGAACAAGAUGUCTT against Nckipsd,-2.43 (active)
20,GGAGAUGGCACAGUCAGUCTT against Slc22a8,-0.338 (inactive)
21,GCACAAGACUAACAAUACGTT against Sptbn2,-1.26 (inactive)
22,CGAGCUCAGGUGAGAAAUUTT against Pfpl,0.924 (inactive)
23,GGCUGGAUUAUUUUUUCUUTT against Usp4,0.921 (inactive)
24,GGAGUCUUGGAAAAAAGGCTT against Rep15,-1.65 (inactive)
25,GGGACAAGAAGAACAAGAGTT against Srp14,-1.33 (inactive)
26,CCGACUGUUAAAGUGGUGUTT against Arih1,0.608 (inactive)
27,GCCACUCACCUAGCAAAGATT against Fbrsl1,-1.36 (inactive)
28,GGAUGCAGAUGUACAACUCTT against Slc25a28,2.17 (active)
29,GGCGAGAGAGAUGAGUAAATT against Smim3,-1.63 (inactive)
30,GGAUCGAACUGCCAUUGCUTT against A930104D05Rik,-0.201 (inactive)
